Structures can show the parent of a compound that is named as a salt. Over roughly 2,800 compounds, “cell viability relative to vehicle” has its median near 1.1; the lowest 2% begin near 0.19. For the sample, the lowest values were picked, then their nearest neighbours and some compounds at random.
System: NCI-H2228 parental
Assay: cell viability relative to vehicle (fraction of vehicle); NCI-H2228 is an ALK-positive lung cancer line and DTP means drug-tolerant persister; higher = less growth inhibition
Settings: 100 nM; treatment time 6 days
Summary of the method: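 Parental NCI-H2228 cells and drug-tolerant persister cells (made with 1000 nM of a targeted drug for 13 days) were seeded in 384-well plates. The next day, the 3114-agent TargetMol anti-cancer compound library was added at 100 nM, with DMSO as vehicle. After 6 days, ATP was read with the CellTiter-Glo 3D Cell Viability Assay. Each value is cell viability relative to vehicle-treated cells.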

Structure (SMILES) | cell viability
CN1CCc2c(c3ccccc3n2Cc2ccc(C(=O)NO)cc2)C1 [Tubastatin A HCl] | 1.02
Cn1cc(C[C@@H](N)C(=O)O)c2ccccc21 [Indoximod] | 1.11
Cn1cc(CNCC2CCN(c3ncc(C(=O)NO)cn3)CC2)c2ccccc21 [Quisinostat] | 0.159
CCCN1CCN(c2ccc(C(=O)NC3(C(=O)NCC#N)CCCCC3)cc2)CC1 [Balicatib] | 1.07
CC(C)=CCC[C@](C)(O)[C@H]1CC[C@]2(C)[C@@H]1[C@H](O)C[C@@H]1[C@@]3(C)CC[C@H](O)C(C)(C)[C@@H]3[C@@H](O[C@@H]3O[C@H](CO)[C@@H](O)[C@H](O)[C@H]3O[C@@H]3O[C@@H](C)[C@H](O)[C@@H](O)[C@H]3O)C[C@]12C [Ginsenoside Rg2] | 1.15
CCCCCCCCOC(=O)c1cc(O)c(O)c(O)c1 [Octyl gallate] | 1.03
CC[C@@](C)(Nc1ccnc(-c2c[nH]c3ncccc23)n1)C(=O)NCC(F)(F)F [Decernotinib] | 1.12
COc1cc2ncnc(Nc3cccc(Cl)c3)c2cc1OC | 0.877
O=C(Nc1cccc(Cl)c1)Nc1ncc(CCNc2ncnc3ccsc23)s1 [SNS-314 Mesylate] | 0.126
COc1cc(/C=C/C(=O)OC[C@H]2O[C@H](O[C@]3(CO)O[C@H](CO)[C@@H](O)[C@@H]3OC(=O)/C=C/c3cc(OC)c(O)c(OC)c3)[C@H](O)[C@@H](O)[C@@H]2O)cc(OC)c1O [3,6'-Disinapoyl sucrose] | 0.963
Fc1ccc(-n2cc(CCCCN3CCC4(CC3)OCc3ccccc34)c3ccccc32)cc1 [Siramesine hydrochloride] | 1.13
COc1ccc(-c2cc3c(C)nc(N)nc3n([C@H]3CC[C@H](OCCO)CC3)c2=O)cn1 | 0.485
COc1cccc(-c2cc(F)ccc2[C@H]2Cc3nc(N)nc(C)c3C(=O)N2)n1 | 0.171
Oc1ccc(-c2cc(=S)ss2)cc1 [Desmethylanethol trithione] | 1.03
Cc1cc(C#N)c(N)s1 [2-Amino-5-methyl-3-thiophenecarbonitrile] | 0.811
COCCNc1cc(NC(=O)N2CCCc3cc(CN4CCN(C)CC4=O)c(C=O)nc32)ncc1C#N [Roblitinib] | 1.13
COc1ccc2[nH]c(C(=O)c3ccccc3)cc2c1 | 0.197
O=C(CCCCCCNC(=O)c1cnc(N(c2ccccc2)c2ccccc2Cl)nc1)NO [Citarinostat] | 1.03
CC(C)c1cc(-c2n[nH]c(=O)n2-c2ccc3c(ccn3C)c2)c(O)cc1O [Ganetespib] | 0.118
CCc1c2c(nc3ccc(O)cc13)-c1cc3c(c(=O)n1C2)COC(=O)[C@]3(O)CC | 0.0693
CC[C@@]1(O)C(=O)OCc2c1cc1n(c2=O)Cc2cc3cc(O)ccc3nc2-1 [10-Hydroxycamptothecin] | 0.0838
CC[C@@]1(O)C(=O)OCc2c1cc1n(c2=O)Cc2cc3c(CN(C)C)c(O)ccc3nc2-1 [Topotecan hydrochloride] | 0.0837
CCc1c2c(nc3ccc(OC(=O)N4CCC(N5CCCCC5)CC4)cc13)-c1cc3c(c(=O)n1C2)COC(=O)[C@]3(O)CC [Irinotecan] | 0.939
CCc1c2c(nc3ccc(OC(=O)N4CCC(N5CCCCC5)CC4)cc13)-c1cc3c(c(=O)n1C2)COC(=O)[C@]3(O)CC [Irinotecan hydrochloride trihydrate] | 1.11

Structure (SMILES) | cell viability
CC[C@@]1(O)C(=O)OCc2c1cc1n(c2=O)Cc2cc3cc(O)ccc3nc2-1 [Hydroxy Camptothecine] | 0.0691
CC(C)C(C(=O)O)N1C(=O)C(=Cc2ccc(Br)cc2)SC1=S (stereo not drawn) | 1.04
COc1ccc(-c2oc3cc(O)cc(O)c3c(=O)c2O)cc1 [kaempferide] | 1.13
OC[C@H]1O[C@@H](Oc2cc(O)cc(/C=C/c3ccc(O[C@@H]4O[C@H](CO)[C@@H](O)[C@H](O)[C@H]4O)cc3O)c2)[C@H](O)[C@@H](O)[C@@H]1O [Mulberroside A] | 1.07
N[C@@H](CO)C(=O)O [serine] | 1.06
COc1ccc(C(=C2C(=O)Nc3ccccc32)c2ccc(OC)cc2)cc1 | 1.05
CN(C)C(=S)NN=C(c1ccccn1)c1ccccn1 | 0.212
C/C(=N\NC(=S)N1CCC1)c1ccccn1 | 0.136
S=C(N/N=C1/CCCc2cccnc21)N1CCN(c2ccccn2)CC1 | 1.09
COc1cc(OC)cc(C(=O)Nc2ccc(Cl)c(-c3nc4ccc(N(C)C)cc4[nH]3)c2)c1 [HhAntag] | 1.03
NC(=O)c1ccc(OCCCN2CC3CCCC3C2)cc1 (stereo not drawn) | 1.17
COc1c(Nc2ncc(Cl)c(N[C@H]3[C@@H](C(N)=O)[C@@H]4C=C[C@H]3C4)n2)ccc2c1CC[C@@H](N1CCOCC1)CC2 | 0.799
Cc1[nH]c2ccccc2c1CCNC(=O)c1cccs1 | 1.06
Cc1[nH]c2ccccc2c1CCNCc1ccc(/C=C/C(=O)NO)cc1 [Panobinostat] | 0.094
CN(C)Cc1ccc(S(=O)(=O)n2ccc(/C=C/C(=O)NO)c2)cc1 [Resminostat hydrochloride] | 1.02
CC(C)c1cc2c(c(O)c1O)[C@@]13CCCC(C)(C)[C@@H]1C[C@@H]2OC3=O [Carnosol] | 1.04
O=C1C=C2C=C[C@@H](O)[C@H](O)[C@H]2O1 [griffonilide] | 1.11
N#CN=C(NCCCCCCOc1ccc(Cl)cc1)Nc1ccncc1 | 0.0557
N=C(NCCCCCCNC(=N)NC(=N)Nc1ccc(Cl)cc1)NC(=N)Nc1ccc(Cl)cc1 [Chlorhexidine hydrochloride] | 0.965
N=C(NCCCCCCNC(=N)NC(=N)Nc1ccc(Cl)cc1)NC(=N)Nc1ccc(Cl)cc1 [Chlorhexidine] | 1.08
CN1CCN(C(=O)C2C(C(=O)O)[C@H]3CC[C@@H]2O3)CC1 (stereo partly drawn) | 0.955
O=C1CSc2ccccc2N1Cc1cccc(C(F)(F)F)c1 | 1.04
OC[C@@H](O)[C@@H](O)[C@@H](O)[C@@H](O)CO [Allitol] | 1.13
Cn1cc(-c2nc(N[C@@H]3CCCC[C@@H]3N)c(F)c3c2C(=O)NC3)cn1 [TAK-659 hydrochloride] | 1.01
